Records with an inconclusive call do not appear. A call without a number means that no potency is given here. Unmarked numbers belong to inactive results. Calls of active or inactive are those of the source. Unless noted, calls come from the whole dose curve; as a rule, active = well fitted curve in the direction sought with a large enough effect in the repeat runs; inconclusive = weak or mixed curves; inactive = no such curve, though single readings can be large; an effect the other way counts as inactive or inconclusive.
Tests used:
[1] = qHTS assay to identify small molecule phospholipidosis (PLD) inducers (AID 1259344; active = well fitted curve in the direction sought with a large enough effect; an effect the other way counts as inactive or inconclusive)
Outline: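 Image-based: LipidTOX Red pit count/intensity per well and per cell; HepG2, 24 h compound at 37 C, PFA fixation, Hoechst counterstain.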

[2] = biological target: Nuclear receptor subfamily 1 group I member 2 (Rattus norvegicus) (UniProt Q9R1A7); assay: Rat pregnane X receptor (rPXR) activation by small molecules, qHTS assay (AID 1346983); settings: rPXR luciferase reporter cells, One-Glo luminescence, 24 h; max activation: stronger effect = higher value; note: nearly all actives have a fitted effect of over 20% in size; note: potency is the fitted concentration of half-maximal effect
Chain of Nuclear receptor subfamily 1 group I member 2 (Rattus norvegicus) (Q9R1A7 whole entry, looked up): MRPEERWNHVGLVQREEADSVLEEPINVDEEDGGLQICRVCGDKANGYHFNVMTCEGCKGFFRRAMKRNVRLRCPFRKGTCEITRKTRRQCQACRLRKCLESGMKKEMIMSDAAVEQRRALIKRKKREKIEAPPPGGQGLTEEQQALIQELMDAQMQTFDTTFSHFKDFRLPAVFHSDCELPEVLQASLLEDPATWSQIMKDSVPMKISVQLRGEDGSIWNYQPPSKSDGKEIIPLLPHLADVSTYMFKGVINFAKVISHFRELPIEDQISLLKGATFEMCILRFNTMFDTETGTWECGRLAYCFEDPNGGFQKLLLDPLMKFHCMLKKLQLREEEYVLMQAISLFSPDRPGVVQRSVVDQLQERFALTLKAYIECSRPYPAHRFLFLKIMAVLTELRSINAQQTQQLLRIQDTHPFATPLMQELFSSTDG
Outline: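 Cell-based rPXR activation assay: rPXR cells, 2,000 per well, rested 5hr at 37 C, then exposed to compounds in DMSO for 24 hr at 37 C. Luciferase activity read by One-Glo luminescence after 30 min at room temperature.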

[3] = qHTS assay to identify aromatase inhibitors - cell viability counter screen (AID 743084);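 note: cells stimulated with testosterone during compound exposure; nearly all actives have a fitted effect of over 55% in size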; note: potency is the fitted concentration of half-maximal effect
[4] = biological target: Aryl hydrocarbon receptor (Homo sapiens) (UniProt P35869); assay: qHTS assay to identify small molecule that activate the aryl hydrocarbon receptor (AhR) signaling pathway (AID 743085); note: nearly all actives have a fitted effect of over 15% in size; note: potency is the fitted concentration of half-maximal effect;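 for activation: HG2L7.5c1 human HepG2 liver cells with stably integrated DRE-driven firefly reporter; series mostly up to about 70 µM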
Chain of Aryl hydrocarbon receptor (Homo sapiens) (P35869 whole entry, looked up): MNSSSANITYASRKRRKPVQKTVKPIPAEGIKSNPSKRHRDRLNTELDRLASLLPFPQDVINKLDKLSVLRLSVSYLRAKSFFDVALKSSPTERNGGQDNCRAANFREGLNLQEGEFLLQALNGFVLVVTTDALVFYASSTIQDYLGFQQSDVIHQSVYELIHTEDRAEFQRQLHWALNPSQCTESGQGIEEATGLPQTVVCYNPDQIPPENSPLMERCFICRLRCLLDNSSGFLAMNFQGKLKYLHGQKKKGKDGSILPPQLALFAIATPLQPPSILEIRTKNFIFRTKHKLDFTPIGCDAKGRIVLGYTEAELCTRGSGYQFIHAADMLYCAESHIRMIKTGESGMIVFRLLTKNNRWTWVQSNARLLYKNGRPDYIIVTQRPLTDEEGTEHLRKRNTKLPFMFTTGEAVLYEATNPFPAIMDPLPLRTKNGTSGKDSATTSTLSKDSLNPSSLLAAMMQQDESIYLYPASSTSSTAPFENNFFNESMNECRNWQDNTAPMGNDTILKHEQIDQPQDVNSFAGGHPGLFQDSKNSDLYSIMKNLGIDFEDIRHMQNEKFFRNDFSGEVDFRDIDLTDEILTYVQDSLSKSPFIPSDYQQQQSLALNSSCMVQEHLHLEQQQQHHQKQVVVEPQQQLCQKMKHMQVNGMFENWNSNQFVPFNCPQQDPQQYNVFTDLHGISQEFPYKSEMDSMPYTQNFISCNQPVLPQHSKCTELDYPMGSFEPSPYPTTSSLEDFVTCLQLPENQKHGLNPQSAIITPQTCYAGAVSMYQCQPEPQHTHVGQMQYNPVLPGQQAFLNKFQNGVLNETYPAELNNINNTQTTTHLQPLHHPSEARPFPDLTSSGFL
Outline: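 Luminescence (ONE-Glo) from a dioxin-responsive-element luciferase reporter in HG2L7.5c1 HepG2 cells after 24 hr compound exposure at 37C; viability measured by CellTiter-Fluor fluorescence beforehand.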

[5] = qHTS assay to identify small molecule that activate the aryl hydrocarbon receptor (AhR) signaling pathway - cell viability counter screen (AID 743086); note: nearly all actives have a fitted effect of over 45% in size; note: potency is the fitted concentration of half-maximal effect
Outline: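 HepG2-AhR-luc (HG2L7.5c1) cells, 4000/well, treated 24 h at 37 C with compound; viability measured as CellTiter-Fluor fluorescence after 30 min in the same wells as the luciferase read.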

[6] = biological target: Nuclear receptor subfamily 1 group I member 2 (Homo sapiens) (UniProt O75469); assay: CYP3A4 induction through human pregnane X receptor (PXR) by small molecules, qHTS assay (AID 1346984); note: nearly all actives have a fitted effect of over 40% in size; note: potency is the fitted concentration of half-maximal effect
Outline: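 Human PXR activation is tracked via CYP3A4 promoter-luciferase in DPX-2 (HepG2) cells. Compounds treat cells for 24hr at 37C, and luminescence is read after One-Glo.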

[7] = biological target: Nuclear receptor subfamily 1 group I member 2 (Homo sapiens) (UniProt O75469); assay: Human pregnane X receptor (PXR) activation by small molecules, qHTS assay (AID 1346985); note: nearly all actives have a fitted effect of over 40% in size; note: potency is the fitted concentration of half-maximal effect
Outline: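 DPX-2 cells (HepG2 co-transfected with a PXR response element and a CYP3A4-promoter luciferase construct) were seeded at 2,000 per well, rested 5 hr at 37C, then exposed to DMSO-dissolved compounds for 24 hr. Activation was read as luciferase luminescence.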

[8] = biological target: Peroxisome proliferator-activated receptor gamma (Homo sapiens) (UniProt P37231); assay: qHTS assay to identify small molecule agonists of the peroxisome proliferator-activated receptor gamma (PPARg) signaling pathway (AID 743094; active = well fitted activation curve with a large enough effect in the signal ratio in the repeat runs, not every such curve was filed as active; the % refers to the signal ratio)
Chain of Peroxisome proliferator-activated receptor gamma (Homo sapiens) (P37231 whole entry, looked up): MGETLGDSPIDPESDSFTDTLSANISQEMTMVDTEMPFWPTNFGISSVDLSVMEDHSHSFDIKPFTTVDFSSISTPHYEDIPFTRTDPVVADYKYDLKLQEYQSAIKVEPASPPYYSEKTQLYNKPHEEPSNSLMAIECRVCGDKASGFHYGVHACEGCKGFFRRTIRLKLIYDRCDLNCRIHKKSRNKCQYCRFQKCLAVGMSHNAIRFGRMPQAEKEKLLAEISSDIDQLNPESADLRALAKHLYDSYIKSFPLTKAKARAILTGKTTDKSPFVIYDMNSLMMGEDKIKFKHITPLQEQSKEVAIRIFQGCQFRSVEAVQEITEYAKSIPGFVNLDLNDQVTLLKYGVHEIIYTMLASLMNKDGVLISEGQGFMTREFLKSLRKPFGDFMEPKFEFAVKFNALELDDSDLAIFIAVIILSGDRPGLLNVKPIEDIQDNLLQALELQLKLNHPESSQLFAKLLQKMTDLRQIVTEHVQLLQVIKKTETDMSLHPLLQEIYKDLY
Outline: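 Cell-based bla reporter, HEK293H background, PPARg-driven UAS. Pre-incubation 5 h, 37C, 5% CO2. Compound 17 h, 37C. Substrate 1 h RT; fluorescence.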

| SMILES | Potency [1] | Potency [2] | Potency [3] | Potency [4] | Potency [5] | max activation [2] [%] | Potency [6] | Potency [7] | Potency [8] |
| --- | --- | --- | --- | --- | --- | --- | --- | --- | --- |
| COC(=O)C1=C(C#N)NC(C)=C(C(=O)OC(C)C)C1c1cccc([N+](=O)[O-])c1 (stereo not given) | inactive | 7.94 µM (active) | – | – | – | – | – | – | – |
| COc1ccc(-c2noc(CC(=O)O)c2-c2ccc(OC)cc2)cc1 | inactive | – | inactive | inactive | inactive | -3.32 | inactive | inactive | – |
| C=CC[C@@H]1/C=C(\C)C[C@H](C)C[C@H](OC)[C@H]2O[C@@](O)(C(=O)C(=O)N3CCCC[C@H]3C(=O)O[C@H](/C(C)=C/[C@@H]3CC[C@@H](O)[C@H](OC)C3)[C@H](C)[C@@H](O)CC1=O)[C@H](C)C[C@@H]2OC | inactive | – | inactive | inactive | inactive | -13.2 | inactive | inactive | – |
| COc1ccc(CC2c3cc(OC)c(OC)cc3CC[N+]2(C)CCC(=O)OCCCCCOC(=O)CC[N+]2(C)CCc3cc(OC)c(OC)cc3C2Cc2ccc(OC)c(OC)c2)cc1OC (stereo not given) | inactive | – | inactive | inactive | inactive | -3.66 | inactive | inactive | – |
| O=[N+]([O-])c1c(Cl)cccc1-c1c[nH]cc1Cl | inactive | – | – | – | – | 9.62 | 11.2 µM (active) | 14.1 µM (active) | – |
| CC[C@@H](C(=O)O)[C@@H]1O[C@@H]([C@@H](C)[C@H](O)[C@H](C)C(=O)[C@H](CC)[C@H]2O[C@]3(C=C[C@@H](O)[C@]4(CC[C@@](C)([C@H]5CC[C@](O)(CC)[C@H](C)O5)O4)O3)[C@H](C)C[C@@H]2C)[C@@H](C)C[C@@H]1C | inactive | – | inactive | inactive | inactive | -17.2 | inactive | inactive | – |
| CCOC(=O)c1cc(-c2ccccc2)nc2ccc(C)cc12 | inactive | – | inactive | inactive | inactive | -2.37 | inactive | inactive | – |
| CC[C@]1(O)CC2CN(CCc3c([nH]c4ccccc34)[C@@](C(=O)OC)(c3cc4c(cc3OC)N(C)[C@H]3[C@@](O)(C(N)=O)[C@H](O)[C@]5(CC)C=CCN6CC[C@]43[C@@H]65)C2)C1 (stereo not given in full) | inactive | – | – | – | – | – | – | – | – |
| CC(=O)Oc1cc(C)c(OC(C)=O)c2ccccc12 | inactive | – | inactive | 29.8 µM (active) | inactive | 0.757 | 12.6 µM (active) | inactive | – |
| NC(=S)N=Nc1ccc(NN=C(N)N)cc1 | inactive | – | 23.7 µM (active) | 11.9 µM (active) | 29.8 µM (active) | -0.862 | inactive | inactive | – |
| CC(C)=CCC/C(C)=C/C=C/C(C)=C/C=C/C(C)=C/C=C/C=C(C)/C=C/C=C(C)/C=C/C=C(\C)CCC=C(C)C | inactive | – | inactive | inactive | inactive | 2.83 | inactive | inactive | – |
| O=C(O)c1nc(=O)[nH]c(=O)[nH]1 | inactive | – | inactive | inactive | inactive | -2.15 | inactive | inactive | – |
| CC1C(=O)CC2C3(C)CCC2(C(C)C(=O)O)C(=O)C13 (stereo not given) | inactive | – | inactive | inactive | inactive | 0.0537 | inactive | inactive | inactive |
| CC(=O)Nc1c(I)c(C(=O)O)c(I)c(N(C)C(C)=O)c1I | inactive | – | inactive | inactive | inactive | -0.923 | inactive | inactive | inactive |
| Nc1nc2[nH]cc(CCc3ccc(C(=O)N[C@@H](CCC(=O)O)C(=O)O)cc3)c2c(=O)[nH]1 | inactive | – | inactive | inactive | inactive | -1.09 | inactive | inactive | inactive |
| O=C(O)CCC/C=C\C[C@@H]1[C@@H](/C=C/[C@@H](O)COc2cccc(Cl)c2)[C@H](O)C[C@@H]1O | inactive | – | inactive | inactive | inactive | -0.0632 | inactive | inactive | inactive |
| FC(F)(F)C(F)(F)C(F)(F)C(F)(F)C(F)(F)C(F)(F)F | inactive | – | inactive | inactive | inactive | -1.09 | inactive | inactive | inactive |
| COC(=O)[C@@H](N)CS | inactive | – | inactive | inactive | inactive | 0.531 | inactive | inactive | inactive |
| O=P(O)(O)OC[C@H](O)CO | inactive | – | inactive | inactive | inactive | -3.61 | inactive | inactive | inactive |
| O=P(O)(O)OC[C@H]1O[C@](O)(COP(=O)(O)O)[C@@H](O)[C@@H]1O | inactive | – | inactive | inactive | inactive | -2.72 | inactive | inactive | inactive |
| CC(=O)Oc1cccc(C(=O)O)c1OC(C)=O | inactive | – | inactive | inactive | inactive | -1.97 | inactive | inactive | inactive |
| CC(C)(S)[C@@H](N)C(=O)O | inactive | – | inactive | inactive | inactive | -3.13 | inactive | inactive | inactive |

— PubChem BioAssay (Tox21)
